Holding throughout (experiment): DAPPL (digital affinity profiling via proximity ligation, sequencing); 10 mM Tris-HCl pH 7.5, 50 mM NaCl, 1 mM DTT, 4% glycerol, room temperature, 30 min; GST-TFs on glutathione beads, 16-mer random dsDNA library, 0.1% formaldehyde crosslink after washing; high values mean tight binding
What all share (details): protein: recombinant; tags: N-terminal GST; dsDNA, one strand shown

One assay has as its target T1, FLI1 (Homo sapiens, UniProt Q01543 1-452).
T1 sequence: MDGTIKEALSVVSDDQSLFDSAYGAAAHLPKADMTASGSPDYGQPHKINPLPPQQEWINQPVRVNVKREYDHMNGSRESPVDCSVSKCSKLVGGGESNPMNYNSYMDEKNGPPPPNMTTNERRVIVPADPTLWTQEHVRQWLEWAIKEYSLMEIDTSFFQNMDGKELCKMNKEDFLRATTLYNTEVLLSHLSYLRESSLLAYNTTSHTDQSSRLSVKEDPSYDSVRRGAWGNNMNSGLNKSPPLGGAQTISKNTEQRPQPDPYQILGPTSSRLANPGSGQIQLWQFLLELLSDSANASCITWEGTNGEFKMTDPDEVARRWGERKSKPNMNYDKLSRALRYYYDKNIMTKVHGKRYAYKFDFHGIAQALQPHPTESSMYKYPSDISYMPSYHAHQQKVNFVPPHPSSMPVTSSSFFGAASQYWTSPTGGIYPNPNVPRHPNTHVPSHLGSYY
A digest of the protocol:
(§1)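 Human transcription factors fused to GST were expressed in yeast, captured on glutathione beads, given DNA barcodes and pooled with a GST-only negative control. Pools were incubated with 200 nmole of a 16-mer random double-stranded DNA library in Tris/NaCl/DTT/glycerol buffer at room temperature for 30 min. They were then washed, crosslinked with 0.1% formaldehyde, proximity-ligated (BsaI/T4 ligase, 1 h, 37 °C), PCR-amplified and sequenced on an Illumina NextSeq500. Binding signal is each 6-mer's read frequency for a factor divided by its frequency for the GST control.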

The target in the next assay is T2, ELK1 (Homo sapiens, UniProt P19419 1-428).
T2 sequence: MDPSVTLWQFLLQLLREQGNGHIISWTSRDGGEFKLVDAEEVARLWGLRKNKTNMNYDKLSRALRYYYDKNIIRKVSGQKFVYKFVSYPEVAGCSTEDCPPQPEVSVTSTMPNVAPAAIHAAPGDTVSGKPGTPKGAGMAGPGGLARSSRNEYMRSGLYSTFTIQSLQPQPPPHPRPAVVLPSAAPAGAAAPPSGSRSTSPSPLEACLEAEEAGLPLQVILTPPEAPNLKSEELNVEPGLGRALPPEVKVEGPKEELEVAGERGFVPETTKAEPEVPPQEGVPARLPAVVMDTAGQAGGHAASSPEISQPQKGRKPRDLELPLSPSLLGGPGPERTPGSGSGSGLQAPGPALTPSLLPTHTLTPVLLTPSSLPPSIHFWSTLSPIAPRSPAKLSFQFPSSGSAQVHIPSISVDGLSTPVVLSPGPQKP
Put shortly:
as §1

A further assay deals with T3, GABPA (Homo sapiens, UniProt Q06546 1-454).
T3 sequence: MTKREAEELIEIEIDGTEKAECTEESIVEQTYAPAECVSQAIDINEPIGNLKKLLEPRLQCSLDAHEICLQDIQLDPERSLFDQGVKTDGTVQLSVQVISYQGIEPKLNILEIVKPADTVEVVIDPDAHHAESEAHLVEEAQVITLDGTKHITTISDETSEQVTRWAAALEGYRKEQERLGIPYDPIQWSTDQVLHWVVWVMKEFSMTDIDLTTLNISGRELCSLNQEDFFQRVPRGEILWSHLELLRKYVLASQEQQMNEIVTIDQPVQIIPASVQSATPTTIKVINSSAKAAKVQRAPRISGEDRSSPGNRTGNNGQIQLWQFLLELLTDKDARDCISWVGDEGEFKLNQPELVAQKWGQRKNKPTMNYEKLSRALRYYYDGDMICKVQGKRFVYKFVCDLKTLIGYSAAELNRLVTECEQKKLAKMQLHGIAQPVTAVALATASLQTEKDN
A digest of the protocol:
as §1

For another assay, the target named is T4, ERG (Homo sapiens, UniProt P11308 1-479).
T4 sequence: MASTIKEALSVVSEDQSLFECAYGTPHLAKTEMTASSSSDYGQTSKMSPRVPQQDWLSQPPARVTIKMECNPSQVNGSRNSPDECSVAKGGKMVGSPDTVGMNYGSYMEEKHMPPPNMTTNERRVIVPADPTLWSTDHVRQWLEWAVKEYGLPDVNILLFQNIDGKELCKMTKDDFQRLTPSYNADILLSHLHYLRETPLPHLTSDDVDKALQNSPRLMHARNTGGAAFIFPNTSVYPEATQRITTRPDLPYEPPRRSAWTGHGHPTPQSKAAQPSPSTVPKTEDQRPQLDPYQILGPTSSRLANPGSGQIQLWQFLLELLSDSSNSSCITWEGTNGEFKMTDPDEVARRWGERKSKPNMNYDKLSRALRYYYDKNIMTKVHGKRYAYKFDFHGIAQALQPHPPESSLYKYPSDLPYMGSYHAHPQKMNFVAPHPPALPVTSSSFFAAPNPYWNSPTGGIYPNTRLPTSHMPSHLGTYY
Put shortly:
as §1

Another assay addresses ELF1 (Homo sapiens, UniProt P32519 1-619). Put shortly: as §1
The next assay deals with T5, EHF (Homo sapiens, UniProt Q9NZC4 1-300).
T5 sequence: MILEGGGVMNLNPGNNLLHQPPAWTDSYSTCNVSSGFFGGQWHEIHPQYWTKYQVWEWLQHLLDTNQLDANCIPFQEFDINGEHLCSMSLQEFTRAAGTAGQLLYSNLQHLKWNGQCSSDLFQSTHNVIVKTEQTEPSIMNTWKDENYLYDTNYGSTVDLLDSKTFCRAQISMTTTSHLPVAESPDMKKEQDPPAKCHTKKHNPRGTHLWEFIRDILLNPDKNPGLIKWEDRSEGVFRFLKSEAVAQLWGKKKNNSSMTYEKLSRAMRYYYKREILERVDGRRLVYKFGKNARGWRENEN
Put shortly: as §1

Another assay deals with SPI1 (Homo sapiens, UniProt P17947 1-270). A digest of the protocol:
as §1

For a further assay, the target named is SPIB (Homo sapiens, UniProt Q01892 1-262). Put shortly: as §1
The next assay has as its target T6, ELK3 (Homo sapiens, UniProt P41970 1-407).
T6 sequence: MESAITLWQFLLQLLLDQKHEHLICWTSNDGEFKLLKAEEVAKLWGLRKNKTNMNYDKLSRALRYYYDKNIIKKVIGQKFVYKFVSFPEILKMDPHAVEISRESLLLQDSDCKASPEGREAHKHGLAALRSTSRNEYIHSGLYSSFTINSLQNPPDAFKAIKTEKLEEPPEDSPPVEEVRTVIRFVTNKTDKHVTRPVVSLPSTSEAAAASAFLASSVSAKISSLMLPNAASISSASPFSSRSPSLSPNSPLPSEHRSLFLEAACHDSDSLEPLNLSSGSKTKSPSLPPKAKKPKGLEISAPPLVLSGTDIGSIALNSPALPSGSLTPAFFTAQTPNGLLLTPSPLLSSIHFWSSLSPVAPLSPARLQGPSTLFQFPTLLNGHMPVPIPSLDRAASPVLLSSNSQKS
Put shortly: as §1

Sequence of SPIB (Q01892 whole entry): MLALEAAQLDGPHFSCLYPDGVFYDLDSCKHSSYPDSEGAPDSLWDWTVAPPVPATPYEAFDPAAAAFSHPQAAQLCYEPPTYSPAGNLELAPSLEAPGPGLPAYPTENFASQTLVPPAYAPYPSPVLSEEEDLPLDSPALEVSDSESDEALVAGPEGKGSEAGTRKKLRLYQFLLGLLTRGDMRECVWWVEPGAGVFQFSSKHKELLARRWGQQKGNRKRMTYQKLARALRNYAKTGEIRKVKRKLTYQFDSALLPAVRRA
Sequence of ELF1 (P32519 whole entry): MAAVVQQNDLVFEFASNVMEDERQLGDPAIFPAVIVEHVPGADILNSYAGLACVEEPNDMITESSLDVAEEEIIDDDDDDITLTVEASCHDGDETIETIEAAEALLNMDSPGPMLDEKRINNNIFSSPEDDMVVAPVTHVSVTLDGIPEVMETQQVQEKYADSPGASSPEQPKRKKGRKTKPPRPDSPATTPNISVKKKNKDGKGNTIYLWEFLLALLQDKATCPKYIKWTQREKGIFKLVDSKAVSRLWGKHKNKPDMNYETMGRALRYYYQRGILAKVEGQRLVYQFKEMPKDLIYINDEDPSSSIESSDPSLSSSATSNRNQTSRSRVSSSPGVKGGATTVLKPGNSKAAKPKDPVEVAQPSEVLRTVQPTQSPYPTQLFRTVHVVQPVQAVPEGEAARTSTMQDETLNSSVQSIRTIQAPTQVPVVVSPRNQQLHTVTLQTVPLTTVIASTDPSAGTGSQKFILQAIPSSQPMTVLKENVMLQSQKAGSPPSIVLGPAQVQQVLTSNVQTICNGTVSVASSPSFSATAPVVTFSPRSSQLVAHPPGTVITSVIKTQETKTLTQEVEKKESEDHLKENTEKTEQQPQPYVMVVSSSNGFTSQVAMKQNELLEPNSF

With CTTTAA, the binding signal with FLI1 is 1.37 fold enrichment (6-mer frequency, TF over GST control); with ELK1, 1.27 fold enrichment (6-mer frequency, TF over GST control); in the assay with GABPA it was 1.28 fold enrichment (6-mer frequency, TF over GST control); with ERG, 1.27 fold enrichment (6-mer frequency, TF over GST control); in the assay with ELF1 it was 1.33 fold enrichment (6-mer frequency, TF over GST control); with EHF, 1.2 fold enrichment (6-mer frequency, TF over GST control). For the same sequence, the binding signal in the assay with SPI1 was 1.39 fold enrichment (6-mer frequency, TF over GST control); in the assay with SPIB, 1.19 fold enrichment (6-mer frequency, TF over GST control); with ELK3, 1.28 fold enrichment (6-mer frequency, TF over GST control).

GCACAT: the binding signal was 1.16 fold enrichment (6-mer frequency, TF over GST control) in the assay with FLI1; 1.05 fold enrichment (6-mer frequency, TF over GST control) with ELK1; 1.16 fold enrichment (6-mer frequency, TF over GST control) with GABPA; 1.2 fold enrichment (6-mer frequency, TF over GST control) in the assay with ERG; 1.1 fold enrichment (6-mer frequency, TF over GST control) with ELF1; 1.14 fold enrichment (6-mer frequency, TF over GST control) with EHF. For the same sequence, the binding signal with SPI1 was 1.14 fold enrichment (6-mer frequency, TF over GST control); in the assay with SPIB, 1.08 fold enrichment (6-mer frequency, TF over GST control); in the assay with ELK3, 1.17 fold enrichment (6-mer frequency, TF over GST control).

As for CCATAC, the binding signal with FLI1 was 1.23 fold enrichment (6-mer frequency, TF over GST control); with ELK1, 1.07 fold enrichment (6-mer frequency, TF over GST control); with GABPA, 1.16 fold enrichment (6-mer frequency, TF over GST control); with ERG it was 1.08 fold enrichment (6-mer frequency, TF over GST control); in the assay with ELF1, 1.18 fold enrichment (6-mer frequency, TF over GST control); with EHF, 1.19 fold enrichment (6-mer frequency, TF over GST control). In addition, the binding signal in the assay with SPI1 was 1.18 fold enrichment (6-mer frequency, TF over GST control); with SPIB it was 1.15 fold enrichment (6-mer frequency, TF over GST control); with ELK3, 1.2 fold enrichment (6-mer frequency, TF over GST control).

CAACTG: the binding signal with FLI1 was 1.18 fold enrichment (6-mer frequency, TF over GST control); with ELK1 it was 1.15 fold enrichment (6-mer frequency, TF over GST control); with GABPA it was 1.15 fold enrichment (6-mer frequency, TF over GST control); in the assay with ERG, 1.2 fold enrichment (6-mer frequency, TF over GST control); with ELF1 it was 1.27 fold enrichment (6-mer frequency, TF over GST control); in the assay with EHF, 1.17 fold enrichment (6-mer frequency, TF over GST control). The binding signal was 1.05 fold enrichment (6-mer frequency, TF over GST control) in the assay with SPI1; 1.13 fold enrichment (6-mer frequency, TF over GST control) with SPIB; 1.09 fold enrichment (6-mer frequency, TF over GST control) with ELK3.

Take CCCCGG: the binding signal is 1.19 fold enrichment (6-mer frequency, TF over GST control) in the assay with FLI1; 1.18 fold enrichment (6-mer frequency, TF over GST control) in the assay with ELK1; 1.15 fold enrichment (6-mer frequency, TF over GST control) with GABPA; 1.3 fold enrichment (6-mer frequency, TF over GST control) with ERG; 1.22 fold enrichment (6-mer frequency, TF over GST control) with ELF1; 1.24 fold enrichment (6-mer frequency, TF over GST control) with EHF. Further, the binding signal in the assay with SPI1 was 1.16 fold enrichment (6-mer frequency, TF over GST control); with SPIB, 1.27 fold enrichment (6-mer frequency, TF over GST control); with ELK3, 1.2 fold enrichment (6-mer frequency, TF over GST control).

Take CGAAAC: the binding signal with FLI1 was 1.14 fold enrichment (6-mer frequency, TF over GST control); with ELK1, 1.15 fold enrichment (6-mer frequency, TF over GST control); with GABPA, 1.08 fold enrichment (6-mer frequency, TF over GST control); with ERG it was 1.21 fold enrichment (6-mer frequency, TF over GST control); with ELF1 it was 1.23 fold enrichment (6-mer frequency, TF over GST control); with EHF it was 1.17 fold enrichment (6-mer frequency, TF over GST control). Besides, the binding signal in the assay with SPI1 is 1.21 fold enrichment (6-mer frequency, TF over GST control); with SPIB, 1.16 fold enrichment (6-mer frequency, TF over GST control); in the assay with ELK3, 1.07 fold enrichment (6-mer frequency, TF over GST control).

Regarding TGTAGC, the binding signal in the assay with FLI1 was 1.1 fold enrichment (6-mer frequency, TF over GST control); with ELK1, 1.16 fold enrichment (6-mer frequency, TF over GST control); with GABPA, 1.16 fold enrichment (6-mer frequency, TF over GST control); in the assay with ERG it was 1.11 fold enrichment (6-mer frequency, TF over GST control); with ELF1, 1.2 fold enrichment (6-mer frequency, TF over GST control); with EHF it was 1.16 fold enrichment (6-mer frequency, TF over GST control). The binding signal with SPI1 was 1.17 fold enrichment (6-mer frequency, TF over GST control); in the assay with SPIB, 1.03 fold enrichment (6-mer frequency, TF over GST control); with ELK3 it was 1.27 fold enrichment (6-mer frequency, TF over GST control).

Regarding CGTCAA, the binding signal with FLI1 was 1.2 fold enrichment (6-mer frequency, TF over GST control); with ELK1 it was 1.15 fold enrichment (6-mer frequency, TF over GST control); with GABPA, 1.19 fold enrichment (6-mer frequency, TF over GST control); with ERG, 1.11 fold enrichment (6-mer frequency, TF over GST control); in the assay with ELF1, 1.11 fold enrichment (6-mer frequency, TF over GST control); with EHF, 1.12 fold enrichment (6-mer frequency, TF over GST control). Further, the binding signal in the assay with SPI1 is 1.01 fold enrichment (6-mer frequency, TF over GST control); in the assay with SPIB, 1.27 fold enrichment (6-mer frequency, TF over GST control); in the assay with ELK3, 1.06 fold enrichment (6-mer frequency, TF over GST control).

The record behind these values is publication PMC7862700, “An all-to-all approach to the identification of sequence-specific readers for epigenetic DNA modifications on cytosine”.
